Measured values published in PMC5540273 (PLoS ONE, 2017).

Key:
Details in all cases: concentration: 1 μM, replicates: in singlicate; n = 1
MKK7 = test system: MKK7
MKNK1 = test system: MKNK1
MKNK2 = test system: MKNK2
MLCK = test system: T1, MLCK
T1 construct: gene MYLK3

MLK1 = test system: T2, MLK1
T2 construct: gene MAP3K9

MLK2 = test system: MLK2
MLK3 = test system: MLK3
MRCKA = test system: MRCKA
MRCKB = test system: T3, MRCKB
T3 construct: gene CDC42BPB

MST1R = test system: MST1R
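Note: KINOMEscan kinase panel screen.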

For `O=C1Cc2cc(Nc3nc(NCc4cccc(S(=O)(=O)C(F)(F)F)c4)ncc3C(F)(F)F)ccc2N1`, the “%Inh” value (MKK7) was 0%, the “%Inh” value (MKNK1) was 0% and the “%Inh” value (MKNK2) was 0%. For the same compound, the “%Inh” value (MLCK) was 10%, the “%Inh” value (MLK1) was 0% and the “%Inh” value (MLK2) was 32%. The “%Inh” value (MLK3) was 3%, the “%Inh” value (MRCKA) was 5% and the “%Inh” value (MRCKB) was 10%. For the same compound, the “%Inh” value (MST1R) was 0%.

With `Cl.Oc1cccc(Nc2ccnc3cc(-c4ccncc4)ccc23)c1` [GW494601] the “%Inh” value (MKK7) was 0%, the “%Inh” value (MKNK1) was 0% and the “%Inh” value (MKNK2) was 21%. For the same compound, the “%Inh” value (MLCK) was 0%, the “%Inh” value (MLK1) was 0% and the “%Inh” value (MLK2) was 0%. For the same compound, the “%Inh” value (MLK3) was 1%, the “%Inh” value (MRCKA) was 1% and the “%Inh” value (MRCKB) was 0%. For the same compound, the “%Inh” value (MST1R) was 36%.

With `Cc1cccc(-c2nc(-c3ccc(S(C)(=O)=O)cc3)sc2-c2ccncc2)c1` the “%Inh” value (MKK7) was 20%, the “%Inh” value (MKNK1) was 0% and the “%Inh” value (MKNK2) was 13%. The “%Inh” value (MLCK) was 0%, the “%Inh” value (MLK1) was 0% and the “%Inh” value (MLK2) was 33%. The “%Inh” value (MLK3) was 27%, the “%Inh” value (MRCKA) was 0% and the “%Inh” value (MRCKB) was 0%. The “%Inh” value (MST1R) was 23%.

`O=C(NCCNc1ccnc(Nc2ccc(F)cc2)n1)Nc1ccccc1F` [GSK1379880] was tested, and the “%Inh” value (MKK7) was 0%, the “%Inh” value (MKNK1) was 0% and the “%Inh” value (MKNK2) was 5%. For the same compound, the “%Inh” value (MLCK) was 0%, the “%Inh” value (MLK1) was 0% and the “%Inh” value (MLK2) was 0%. For the same compound, the “%Inh” value (MLK3) was 0%, the “%Inh” value (MRCKA) was 21% and the “%Inh” value (MRCKB) was 3%. For the same compound, the “%Inh” value (MST1R) was 50%.

In the case of `O=c1cc(N2CCOCC2)nc2n(Cc3cccc(C(F)(F)F)c3)ccn12` [GSK2297543], the “%Inh” value (MKK7) is reported as 0%, the “%Inh” value (MKNK1) is reported as 0% and the “%Inh” value (MKNK2) is reported as 0%. For the same compound, the “%Inh” value (MLCK) was 0%, the “%Inh” value (MLK1) was 0% and the “%Inh” value (MLK2) was 14%. For the same compound, the “%Inh” value (MLK3) was 19%, the “%Inh” value (MRCKA) was 0% and the “%Inh” value (MRCKB) was 0%. The “%Inh” value (MST1R) was 12%.

In the case of `Fc1ccc(-c2ncn(CCCN3CCOCC3)c2-c2ccccn2)cc1` [SB-211742], the “%Inh” value (MKK7) is reported as 0%, the “%Inh” value (MKNK1) is reported as 0% and the “%Inh” value (MKNK2) is reported as 0%. For the same compound, the “%Inh” value (MLCK) was 0%, the “%Inh” value (MLK1) was 0% and the “%Inh” value (MLK2) was 27%. For the same compound, the “%Inh” value (MLK3) was 0%, the “%Inh” value (MRCKA) was 0% and the “%Inh” value (MRCKB) was 0%. The “%Inh” value (MST1R) was 0%.

With `O=C(Nc1cccc(-c2nn3ncccc3c2-c2ccnc(Nc3cccc(C(F)(F)F)c3)n2)c1)c1c(F)cccc1F` [GSK299495] the “%Inh” value (MKK7) was 0%, the “%Inh” value (MKNK1) was 0% and the “%Inh” value (MKNK2) was 24%. The “%Inh” value (MLCK) was 11%, the “%Inh” value (MLK1) was 0% and the “%Inh” value (MLK2) was 0%. The “%Inh” value (MLK3) was 0%, the “%Inh” value (MRCKA) was 58% and the “%Inh” value (MRCKB) was 68%. The “%Inh” value (MST1R) was 44%.

In the case of `O=c1cc(N2CCOCC2)nc2n(Cc3cccc4ccccc34)ccn12` [GSK2333389], the “%Inh” value (MKK7) is reported as 0%, the “%Inh” value (MKNK1) is reported as 0% and the “%Inh” value (MKNK2) is reported as 3%. For the same compound, the “%Inh” value (MLCK) was 0%, the “%Inh” value (MLK1) was 0% and the “%Inh” value (MLK2) was 2%. For the same compound, the “%Inh” value (MLK3) was 0%, the “%Inh” value (MRCKA) was 0% and the “%Inh” value (MRCKB) was 0%. For the same compound, the “%Inh” value (MST1R) was 12%.

With `O=C(NCCNc1ccnc(Nc2ccc(F)cc2)n1)c1cc2ccccc2s1` [GSK1379874] the “%Inh” value (MKK7) was 0%, the “%Inh” value (MKNK1) was 2% and the “%Inh” value (MKNK2) was 0%. For the same compound, the “%Inh” value (MLCK) was 0%, the “%Inh” value (MLK1) was 6% and the “%Inh” value (MLK2) was 0%. For the same compound, the “%Inh” value (MLK3) was 17%, the “%Inh” value (MRCKA) was 13% and the “%Inh” value (MRCKB) was 0%. For the same compound, the “%Inh” value (MST1R) was 30%.
